PubChem BioAssay (NCI)
The panel holds about 83,000 compounds, 20% with a hit somewhere; the sample as a whole holds those more often.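 In brief: 96-well plates, 48 h treatment, single concentration, percent growth endpoint.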 Values without a mark were called inactive. Active and inactive are the calls of the source. How the source made its calls: active means growth percent below 10; inactive means the rest.

Key:
Experiment in all cases: NCI-60 one-dose screen, 48 h (100 = growth as untreated, 0 = no growth, -100 = all killed)
Settings in all cases: 10 µM unless noted
HCT-15 colon = system: HCT-15 colon
HT29 colon = system: HT29 colon
SNB-75 CNS = system: SNB-75 CNS
SNB-19 CNS = system: SNB-19 CNS
U251 CNS = system: U251 CNS
PC-3 prostate = system: PC-3 prostate
SK-MEL-5 melanoma = system: SK-MEL-5 melanoma
UACC-62 melanoma = system: UACC-62 melanoma
LOX IMVI melanoma = system: LOX IMVI melanoma
SK-MEL-28 melanoma = system: SK-MEL-28 melanoma
SK-MEL-2 melanoma = system: SK-MEL-2 melanoma
EKVX NSCLC = system: EKVX NSCLC
SN12C renal = system: SN12C renal
UO-31 renal = system: UO-31 renal
TK-10 renal = system: TK-10 renal
ACHN renal = system: ACHN renal
CAKI-1 renal = system: CAKI-1 renal
A498 renal = system: A498 renal
CCRF-CEM leukemia = system: CCRF-CEM leukemia
MOLT-4 leukemia = system: MOLT-4 leukemia

Structure (SMILES)	growth (HCT-15 colon)	growth (HT29 colon)	growth (SNB-75 CNS)	growth (SNB-19 CNS)	growth (U251 CNS)	growth (PC-3 prostate)	growth (SK-MEL-5 melanoma)	growth (UACC-62 melanoma)	growth (LOX IMVI melanoma)	growth (SK-MEL-28 melanoma)	growth (SK-MEL-2 melanoma)	growth (EKVX NSCLC)	growth (SN12C renal)	growth (UO-31 renal)	growth (TK-10 renal)	growth (ACHN renal)	growth (CAKI-1 renal)	growth (A498 renal)	growth (CCRF-CEM leukemia)	growth (MOLT-4 leukemia)
CSc1ccc(/C=C2\C=C(CC(=O)NCc3ccc(C(=O)c4ccccc4)cc3)c3cc(F)ccc32)cc1	5.88% (active)	-15.1% (active)	-18.4% (active)	18.2%	-2.89% (active)	12.4%	-51.4% (active)	3.75% (active)	5.66% (active)	18.2%	-3.62% (active)	25.5%	9.57% (active)	26.6%	13.8%	2.09% (active)	7.79% (active)	-10.5% (active)	11.5%	9.47% (active)
CCCCCCCCCCCCCC1=NC(C)(C)CN1C(C)C	-65.1% (active)	-57.5% (active)	-41.1% (active)	28.9%	-63.5% (active)	-37.6% (active)	-86.7% (active)	-70.8% (active)	-74.1% (active)	-73% (active)	-66.3% (active)	-2.5% (active)	9.87% (active)	-65.1% (active)	-73% (active)	-67.2% (active)	-67% (active)	87.7%	-44.1% (active)	-58.5% (active)
CS(=O)(=O)c1ccc(C(=O)N/N=C/c2ccccc2O)cc1	18%	43.6%	77.8%	45.4%	27.8%	54.3%	32.2%	16.4%	21.4%	55.9%	40%	25.8%	58.7%	18%	45.8%	28.3%	34.9%	75.2%	15.3%	9.19% (active)
CC1=CC(=O)OC1C/C=C(\C)CCC1[C@@]2(C)CCC[C@@](C)(C(=O)O)C2CC[C@@]1(C)O (stereo not given in full)	14.1%	86.8%	74%	53.3%	35.4%	59.1%	-23.8% (active)	15.4%	97.3%	26.7%	16.5%	38.8%	41%	32.2%	53.6%	26.1%	32.9%	52.7%	70.2%	114%
COC(=O)c1ccc2c(c1)nc(-c1cc3ccccc3[nH]c1=O)n2-c1cc(C(C)(C)C)[nH]n1	78.2%	7.39% (active)	101%	35%	39.7%	53%	74.9%	51.2%	11.2%	84.1%	55.9%	85.6%	57.3%	29.1%	113%	78.5%	67.9%	59.6%	30.3%	18.1%
CC(C)(C)OC[C@@H]1N=C(c2ccc(Br)cc2)Nc2nc3ccccn3c2C1=O	44.1%	21.8%	77.4%	76.5%	63.5%	53.4%	38.4%	53.6%	58.7%	68.6%	49.2%	81.6%	84.1%	52.1%	95.1%	75.3%	64.2%	66.9%	67.8%	53.7%
Cc1ccncc1NC=O	104%	111%	103%	102%	101%	99%	101%	101%	104%	112%	108%	101%	110%	96.2%	102%	115%	95.8%	103%	104%	108%
CS(=O)(=O)c1ccc(C(=O)N/N=C/c2ccc3c(c2)OCO3)cc1	100%	88.9%	94.4%	98.5%	92.3%	92%	106%	98%	96.5%	114%	89.1%	100%	99.2%	96.3%	106%	105%	93%	94.6%	87%	70.8%
O=C(Nc1cccc(-n2ccc3c(NC(=O)c4ccccc4)nccc32)c1)c1ccc(N2CCOCC2)c(C(F)(F)F)c1	14.1%	2.15% (active)	-12.5% (active)	43.3%	15.5%	23.7%	-68.6% (active)	40.1%	9.86% (active)	32.8%	13.4%	45.5%	34%	5% (active)	6.82% (active)	24.2%	14.8%	21.9%	15.7%	17.4%
ClC1(Cl)C2CCCCCCC21 (stereo not given)	107%	97.5%	97.2%	99.6%	109%	98.7%	110%	103%	108%	107%	93%	107%	108%	93.4%	92.1%	110%	98.3%	79.3%	109%	109%
CC(=O)Nc1ccc(/C=N/N2CCCCCC2)cc1	102%	102%	86.2%	91.8%	90.4%	109%	106%	95.9%	101%	103%	118%	98.8%	83.3%	93.9%	114%	79.1%	92.7%	108%	106%	102%
COc1ccc(C2c3cccn3-c3ccccc3N2C(C)=O)cc1 (stereo not given)	87.7%	115%	77.4%	100%	106%	78.4%	96.1%	86.3%	96.1%	108%	117%	85.9%	99.8%	70.6%	103%	99%	84.2%	86%	88.3%	1.08% (active)
CC(=O)C1CCC2C3CC(C)=C4CC(O)CCC4(C)C3CCC12C (stereo not given)	100%	96.4%	100%	97.5%	97.5%	88.2%	99.4%	91.6%	92.1%	105%	94.8%	79.5%	99.2%	87.7%	110%	94.8%	97.4%	113%	92.4%	80%
C=CCOC(=O)C1=C(C)NC2=C(C(=O)CCC2)C1c1ccc(F)cc1 (stereo not given)	105%	101%	80.3%	85.2%	97.8%	90.1%	98.8%	80.6%	97.1%	101%	101%	102%	92.1%	76.1%	111%	89.6%	84.7%	99.3%	98.1%	93.6%
CN1C(=O)C(C2=NNC(c3ccccc3C(=O)O)C2)C(=O)N(C)C1=O (stereo not given)	106%	98.5%	85.4%	92.9%	98.1%	95.6%	108%	96.2%	101%	123%	98.9%	102%	97.2%	86.5%	96.9%	106%	86.6%	90.8%	96%	93.8%
O=C(Nc1ccccc1)c1cc2ccccc2s1	63.9%	104%	92.9%	99.7%	89.4%	82%	56.7%	67.1%	83.4%	107%	72.2%	85.5%	91.4%	71.2%	98.7%	94.2%	78.8%	91.7%	44.3%	83.3%
